Screening results: PubChem, The Scripps Research Institute Molecular Screening Center
PAFAH2 inh = PAFAH2 enzyme inhibitors, primary screen, biochemical, fluorescence polarization, human; recombinant PAFAH2, FP-rhodamine activity probe; inhibition, % at 3.39 µM; 340,000 compounds, 0.99% hits; Platelet-activating factor acetylhydrolase 2, cytoplasmic (Homo sapiens), Q99487;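 active = inhibition above the mean over all tested compounds plus 3 SD, cut at about 30% in these data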;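 also: inhibitors block probe labeling of enzyme so polarization drops; 0% = enzyme with DMSO and 100% = wells lacking PAFAH2 protein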
PAFAH1B3 inh = PAFAH1B3 enzyme inhibitors, primary screen, biochemical, fluorescence polarization, human; inhibition, % at 3.39 µM; 340,000 compounds, 0.28% hits; Platelet-activating factor acetylhydrolase IB subunit alpha1 (Homo sapiens), Q15102; recombinant PAFAH1B3, FP-rhodamine probe;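 active = inhibition above the screen-wide average of all tested compounds plus 3 SD, cut at about 25% in these data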;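 also: 0% = enzyme with DMSO only and 100% = wells lacking PAFAH1B3 protein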
PP1 counter = PP1-alpha phosphatase inhibitors, primary screen, counter-screen for PP5 inhibitor project, biochemical, fluorescence, OMFP substrate, single point. Serine/threonine-protein phosphatase PP1-alpha catalytic subunit (Homo sapiens), P62136. purified PP1alpha. inhibition, % at 6.7 µM. 320,000 compounds, 0.9% hits. AID 2235, 2010;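 active = inhibition above the mean inhibition of all tested compounds plus 3 SD, computed separately for each screening campaign, cut at about 15% in these data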
PP5 inh = PP5 phosphatase inhibitors, primary screen, biochemical, fluorescence; Serine/threonine-protein phosphatase 5 (Homo sapiens), P53041; purified PP5c, OMFP substrate fluorescence; inhibition, % at 6.7 µM; 320,000 compounds, 0.18% hits; AID 1987, 2009;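 active = inhibition above the campaign's mean inhibition across all tested compounds plus 3 SD, cut at about 9.5% in these data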;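 also: 0% = DMSO only and 100% = 100 µM cantharidin control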
PAFAH1B2 inh = PAFAH1B2 enzyme inhibitors, primary screen, biochemical, fluorescence polarization, human; Platelet-activating factor acetylhydrolase IB subunit alpha2 (Homo sapiens), P68402; recombinant PAFAH1B2, FP-rhodamine activity probe; inhibition, % at 3.39 µM; 340,000 compounds, 1.2% hits;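 active = inhibition above the mean of all tested compounds plus 3 SD, cut at about 24% in these data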;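 also: 0% = enzyme with DMSO and 100% = wells lacking PAFAH1B2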
pPAFAH inh = pPAFAH enzyme inhibitors, primary screen, biochemical, fluorescence polarization, human. Platelet-activating factor acetylhydrolase (Homo sapiens), Q13093. recombinant pPAFAH, FP-rhodamine probe fluorescence polarization. inhibition, % at 3.39 µM. 330,000 compounds, 1.5% hits;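 active = inhibition above the mean inhibition across the screen plus 3 SD, cut at about 25% in these data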;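 also: inhibitors block binding of the rhodamine activity-based probe so polarization drops; 0% = enzyme with DMSO and 100% = wells lacking pPAFAH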
Target sequence (Q13093 whole entry, looked up): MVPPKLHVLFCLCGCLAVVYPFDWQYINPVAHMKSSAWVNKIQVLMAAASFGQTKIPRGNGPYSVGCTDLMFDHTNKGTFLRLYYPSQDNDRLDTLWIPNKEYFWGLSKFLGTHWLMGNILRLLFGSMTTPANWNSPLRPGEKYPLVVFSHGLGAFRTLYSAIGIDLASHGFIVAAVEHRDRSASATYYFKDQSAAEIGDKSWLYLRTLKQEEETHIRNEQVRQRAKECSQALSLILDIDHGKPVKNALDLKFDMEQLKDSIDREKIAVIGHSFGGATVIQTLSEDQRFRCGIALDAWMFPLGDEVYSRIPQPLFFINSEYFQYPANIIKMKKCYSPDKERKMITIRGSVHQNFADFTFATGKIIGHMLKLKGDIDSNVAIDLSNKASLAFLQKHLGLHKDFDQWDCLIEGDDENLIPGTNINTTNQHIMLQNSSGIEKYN
* hit, by the source's call; . = no result given. Rows were chosen to be rich in hits. Some 3.4% of all compounds tested hit in one or more screens of this group.

SMILES	PAFAH2 inh	PAFAH1B3 inh	PP1 counter	PP5 inh	PAFAH1B2 inh	pPAFAH inh
C#CCOCCOCCOCCNc1nc(N2CCN(C(=O)[C@H](Cc3cc4ccccc4[nH]3)n3cc([C@@H](N)C(C)CC)nn3)CC2)nc(N2CCN(C(=O)[C@H](CCCCN)n3cc([C@@H](N)CC(C)C)nn3)CC2)n1 (some centres not stated)	.	.	16*	2	.	0
COc1cccc(C(=O)Oc2cc3c4c(c2)C(C)=CC(C)(C)N4C(=O)C3=O)c1	6	0	17*	5	6	2
Cn1cnnc1Sc1ccc(/C=C(\CCC(=O)O)c2nc3ccccc3s2)cc1[N+](=O)[O-]	-3	3	-6	0	26*	7
Cc1cc(C(=O)COC(=O)c2cccc(O)c2)c(C)n1C1CC1	6	-1	0	0	4	-1
CCOC(=O)CNC(=O)C12CC3CC(C1)CC(c1ccc(C)cc1)(C3)C2	-4	3	-3	1	4	12
COc1ccc(N2CCN(C(CNC(=O)C(C)C)c3ccc4c(c3)OCO4)CC2)cc1 (configuration not stated)	-1	3	-2	0	-1	4
O=C(CSCc1ccc(Br)cc1)N1CCCC1	8	7	-3	-2	29*	6
COCCN=c1scc(-c2ccccc2)n1/N=C/c1c[nH]c2ccccc12	13	6	-1	1	4	12
COc1ccc(C(NC(=O)/C=C/c2ccco2)c2ccc(OC)cc2)cc1	4	0	5	-2	0	27*
O=C(CN1CSCC1=O)N1CCN(S(=O)(=O)c2ccc(Cl)cc2)CC1	-3	12	-6	-1	29*	2
CC(C)(C)OC(=O)NCCCC[C@H](NC(=O)c1[nH]cnc1C(=O)Nc1ccc(CNC(=O)OC(C)(C)C)cc1)C(=O)OC(C)(C)C	.	.	17*	9	.	-27
O=Cc1ccc(-c2nc3ccccc3s2)o1	-5	1	-2	3	-6	3
C=CCn1c(SCC(=O)c2ccc(OC)cc2)nnc1-c1cc2cccc(OC)c2o1	0	-3	3	2	-3	-1
CN(C)C(CNC(=O)c1ccc(S(=O)(=O)Nc2ccccc2)cc1)c1ccco1 (configuration not stated)	1	6	-9	0	2	29*
Cc1ccc(SCc2ccc(C(=O)Nc3cc([N+](=O)[O-])ccc3C)cc2)cc1	0	8	2	1	29*	7
O=S1(=O)CC/C(=N\Nc2ccccc2)c2ccsc21	2	8	5	-1	-3	5
Nc1ncnc(Nc2ccccc2Cl)n1	6	-4	1	1	7	-5
CCOc1ccc(C2C3=C(CCCC3=O)Nc3ccc4ncccc4c32)cc1 (configuration not stated)	0	7	-4	3	1	29*
CN(C)S(=O)(=O)c1ccc(N2CCCC2)c(C(=O)NCC2CCCCC2)c1	0	5	1	-2	3	28*
O=C1C2CCCCN2C(=O)N1CCN1CCN(c2ccc([N+](=O)[O-])cc2)CC1 (configuration not stated)	4	5	-3	0	0	6
COc1ccc(CC(=O)NCc2ccc(F)cc2)cc1S(=O)(=O)N1CCOCC1	3	8	-3	3	2	3
O=C(CCn1nnc2ccccc21)Nc1nnc(Cc2ccccc2)s1	14	8	4	2	27*	8
CN1C(=O)C2C(c3ccc(N(C)C)cc3)=NN(Cc3ccccc3)C2C1=O (configuration not stated)	12	8	-2	3	-1	9
COc1ccc(OC)c2[nH]c(C(=O)N/N=C/c3ccccc3O)cc12	30*	42*	1	2	34*	19
CCC(Oc1ccccc1)C(=O)Nc1ccc(C)c(S(=O)(=O)N2CCOCC2)c1 (configuration not stated)	6	0	-7	-1	3	1
SMILES	PAFAH2 inh	PAFAH1B3 inh	PP1 counter	PP5 inh	PAFAH1B2 inh	pPAFAH inh
N#CC1=C(S)N(c2ccccc2)C(c2ccco2)NC1=O (configuration not stated)	8	10	0	-1	2	4
COC(=O)CNc1nc(Cl)nc(NC2CCCCC2)n1	-1	4	.	.	4	.
CCCCCCCN(c1ccccc1)[C@@H]1C[C@H]2CCCC(=O)N3CC[C@@H](C1)[C@@H]23	8	8	.	.	9	.
C/C(=N/Nc1ccnc2cc(Cl)ccc12)c1ccc(N)cc1	7	8	17*	0	6	8
Nc1nc(SCc2ccc(Br)cc2)n[nH]1	1	14	0	-1	15	4
Nc1ccc(N2CCN(C(=O)c3cccs3)CC2)cc1	8	4	15	4	1	32*
NC(=O)CCC(NS(=O)(=O)c1ccc(Cl)cc1)C(=O)NCc1ccc(Cl)cc1 (configuration not stated)	2	4	0	3	24*	1
Oc1ccc2ccccc2c1N=Nc1ccc(F)cc1	-113	-43	-1	0	-42	-6
O=C(CNS(=O)(=O)c1ccc(Br)s1)N1CCN(c2ncccn2)CC1	12	4	.	.	25*	.
O=C1NN(c2cccc(Br)c2)C(=O)/C1=C/c1ccc(-c2cc([N+](=O)[O-])ccc2O)o1	47*	31*	-3	-4	17	28*
N#Cc1c(-c2ccco2)cc(C2CC2)nc1N	-4	2	2	-2	-1	8
COc1ccc(C)cc1NC(=O)CN1CCN(S(=O)(=O)c2ccc(Br)cc2)CC1	2	-3	-2	4	28*	-4
CC1=C(/C=C/C(C)=C/C=C/C(C)=C\C(=O)O)C(C)(C)CCC1	4	0	11	2	9	28*
COc1ccccc1NC(=O)COC(=O)Cc1cccs1	-1	6	0	2	20	18
CC1Cc2cc(S(=O)(=O)N3CCC(C(=O)NCc4ccco4)CC3)ccc2N1C(=O)C1CCC1 (configuration not stated)	-3	2	-1	0	-2	4
CCOC=C1C(=O)N(C(C)=O)c2cc(OC)c(OC)cc21	-4	0	.	.	0	.
CCCC(C)C(=O)Nc1nc(C)c(-c2csc(Nc3cc(OC)ccc3OC)n2)s1 (configuration not stated)	-5	9	4	6	5	28*
Cc1nc2c(nc1C)C(=O)c1ccccc1C2=O	4	8	.	.	4	.
COCC1CCCCC1OS(N)(=O)=O (configuration not stated)	7	-3	-2	1	7	1
CC(=O)Nc1ccc(C=NNc2ccc([N+](=O)[O-])cc2S(=O)(=O)Nc2ccccc2C(=O)O)cc1	1	2	.	.	3	26*
Cc1ccc(/C(O)=C2\C(=O)C(=O)N(C)C2c2ccc([N+](=O)[O-])cc2)cc1 (configuration not stated)	-4	0	0	1	4	1
